Compounds without any hit were thinned out: in the full panel of roughly 83,000, 20% have a hit.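 Results are percent growth after 48 hours of single-concentration exposure. 100 means growth as in untreated cells, lower positive values show inhibition; negative values down to -100 show cell death.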 Unmarked numbers belong to inactive results. The source made the active and inactive calls.
system: SK-OV-3 ovarian; experiment: NCI-60 one-dose screen, 48 h (100 = growth as untreated, 0 = no growth, -100 = all killed); details: 10 µM unless noted
Experimental: Growth inhibition of the SK-OV-3 human tumor cell line is measured as a screen for anti-cancer activity. Cells are grown in 96 well plates and exposed to the test compound for 48 hours. Compounds are tested at a single concentration, which is 10^-5 M for most compounds. The reported endpoint is percent growth (GI% or GIPRCNT), where numbers from 0 - 100% represent growth inhibition, and numbers from -100% - 0 represent cell death. For example, a value of 40 represents 60% growth inhibition. A value of 0 means no net growth occurred over the course of the experiment. A value of -40 indicates 40% of cells at the beginning of the experiment died by the end of the experiment. A value of -100 means all cells are dead at the end of the experiment.
NCI-60 Human Tumor Cell Lines Screen was performed using the standard one-dose NCI protocol, which is described in more detail at https://dtp.cancer.gov/discovery_development/nci-60/default.htm.
Compounds with GIPRCNT values below 10 were considered active. Activity score was based on GIPRCNT using the following formula: […]
Score is 0 for GIPRCNT values of 100 or above, 50 for GIPRCNT values of 0, and 100 for GIPRCNT values of -100.

Structure (SMILES)	growth
Cc1nc(NC(=O)N2CCC[C@H]2C(N)=O)sc1-c1ccnc(C(C)(C)C(F)(F)F)c1	-25.6% (active)
CN(C)CCn1c(=O)c2c3cc4c(cc3n(CCN(C)C)c2c2ccc(Cl)cc21)OCO4	41.3%
CCN1CCN(Cc2ccc(NC(=O)Nc3nc(-c4cc(OC)c(OC)c(OC)c4)cs3)cc2C(F)(F)F)CC1	36.1%
CC[n+]1c(/C=C/C=C2\N(C)c3ccccc3C2(C)C)sc2ccccc21	-12.3% (active)
[2H]C1([2H])[C@H](C)O[C@H](C)C([2H])([2H])N1c1ccc(NC(=O)c2cccc(-c3ccc(OC(F)(F)F)cc3)c2C)cn1	63.2%
COc1ccc(-c2cnc(-c3ccc(Cl)cc3)[nH]2)cc1OC	94.6%
O=c1nc2c(-c3nc4ccccc4s3)n[nH]n2c2sc3c(c12)CCCC3	92.3%
COC(=O)[C@H](Cc1ccccc1)NC(=O)[C@@H](OC)[C@@H]1Cc2cc3cc(OC4CC(OC5CC(O)C(O)C(C)O5)C(O)C(C)O4)c(C)c(O)c3c(O)c2C(=O)[C@H]1OC1CC(OC2CC(OC3CC(C)(O)C(O)C(C)O3)C(O)C(C)O2)C(O)C(C)O1 (stereo not given in full)	17%
COc1cc(C(=O)NNC(=O)c2ccc(NC(=O)CCl)cc2)cc(OC)c1OC	99.1%
Cc1cn(-c2cc(NC(=O)c3ccc(C)c(Nc4nccc(-c5cnccn5)n4)c3)cc(C(F)(F)F)c2)cn1	59.4%
Cc1cc(N(CCNc2ccnc3cc(Cl)ccc23)Cc2ccc3c(c2)OCO3)nc(N2CCN(C)CC2)n1	67.4%
NC(=O)c1c(OCc2c(F)cc(Br)cc2F)nsc1NC(=O)NCCCCN1CCCC1	52.2%
CNC(=O)c1cc(Oc2ccc3nc(NC(=O)Nc4ccc(Cl)c(C(F)(F)F)c4)sc3c2)ccn1	12.7%
Cc1[nH]n(C(N)=S)c(=O)c1N=Nc1ccc(S(=O)(=O)Nc2ccncn2)cc1	100%
CCCCCCCCCNCCCCCCCCC	92.6%
CCN1CCN(c2cc(C)nc(N(CCCNc3ccnc4cc(Cl)ccc34)Cc3ccc4c(c3)OCO4)n2)CC1	72.1%
CN(N)c1nc2sc3c(c2c(=O)[nH]1)CCCC3	82.7%
Cc1ccc(-c2cc3c(SCC(=O)Nc4cc(C(F)(F)F)ccc4Cl)nccn3n2)cc1	84.3%
O=C(NOCCO)c1ccc2cncn2c1Nc1ccc(I)cc1F	49%
COc1ccc(C(=O)c2cc(OC)c(OC)c(OC)c2)cc1/C=C/C(=O)c1ccc(F)cc1	93.5%

Structure (SMILES)	growth
O=C(Nc1ccc(Nc2ncnc3sc4c(c23)CCOC4)cc1)Nc1ccc(Cl)c(C(F)(F)F)c1	95.3%
C[C@@H](N)c1ccc(C(=O)Nc2ccnc3[nH]ccc23)cc1	-45.2% (active)
C/C(=C(/c1ccc(Cl)cc1)c1ccc(OCCN2CCCCCC2)cc1)c1ccccc1	113%
COc1cc2c(Oc3ccc(NC(=O)C4(C(=O)Nc5ccc(F)cc5)CC4)cc3F)ccnc2cc1OCCCN1CCOCC1	-13.8% (active)
CC(C)C1CCC(C)C(C2(C#N)C(N)=NC(N)=C2C#N)C1=O (stereo not given)	107%
COc1c(OCCCN2CCOCC2)ccc2c3n(c(=NC(=O)c4cnc(N)nc4)nc12)CCN3	-31.8% (active)
CCS(=O)(=O)N1CCN(c2ccc(Nc3ncc(C(N)=O)c(NC4CC4)n3)cc2)CC1	80.7%
CNC(=O)c1cnc(C)nc1-c1cc(C(C)(C)C)c(O)c(C(C)(C)C)c1	97.5%
N#Cc1cc2[nH]c3ccc(OC(F)(F)F)cc3c2oc1=O	62.5%
CN1CCC(CNc2ccc3ncc(-c4cccc(OC(F)(F)F)c4)n3n2)CC1	-1.52% (active)
CCN1CCN(CCCN(C[C@H]2Cc3ccccc3CN2)[C@H]2CCCc3cccnc32)CC1	89.4%
Cc1cc2c(F)c(Oc3ncnn4cc(OC[C@@H](C)OC(=O)[C@H](C)N)c(C)c34)ccc2[nH]1	73.9%
CN(C)C[C@@H]1CCn2cc(c3ccccc32)C2=C(C(=O)NC2=O)c2cn(c3ccccc23)CCO1	6.11% (active)
COc1ccc(OC)c(NC2=C(SCCc3ccccc3)C(=O)c3ccccc3C2=O)c1	88.5%
O=C(c1ccccc1)C(c1ccccc1)N1CCOCC1 (stereo not given)	105%
CCOC(=O)C1=C(C)NC(=O)NC1c1cc(=O)oc2ccc(C)cc12 (stereo not given)	104%
O=C(Cn1ccnc1)Nc1ccc(-c2nc3ccccc3s2)cc1	87.8%
Cc1ccc(N=C2CSc3nnc(-c4csc5c4CCCC5)n3N2)cc1	27.6%
O=S1(=O)OC(c2ccc(O)c(Cl)c2)(c2ccc(O)c(Cl)c2)c2ccccc21	101%
CCn1c(-c2nonc2N)nc2c(C#CC(C)(C)O)ncc(OC[C@H]3CCCNC3)c21	15%

From PubChem BioAssay (NCI)
